Source: PubChem (several laboratories)
The list is not random: actives were taken first. Their share in the collection is about 4.5%.
NR3A LBD binder – binders of NR3A ligand-binding domain, primary screen, biophysical, differential scanning fluorimetry, uHTS; Glutamate receptor ionotropic, NMDA 3A (GRIN3A) ligand-binding domain; NR3A LBD differential scanning fluorimetry, Tm shift; 0% = protein alone, 100% = glycine-bound protein; Tm shift relative to glycine control, % at 25 µM; actives 2.5% (n = 340,000);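 active = melting temperature shift of at least 10% of the positive control shift, at one fixed dose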
Rpn11 inh – Rpn11 (PSMD14) deubiquitinase inhibitors, primary screen, biochemical, fluorescence polarization, uHTS | human 26S proteasome, Ub4-pepOG fluorescence polarization; 20S core pre-blocked with epoxomicin | 26S proteasome non-ATPase regulatory subunit 14 (Homo sapiens), O00487 | actives 0.59% (n = 360,000) | inhibition, % at 20 µM;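 active = inhibition at 20 µM, scaled to each plate's controls, above about 33%, limit read from the data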
Target sequence (O00487 whole entry, looked up): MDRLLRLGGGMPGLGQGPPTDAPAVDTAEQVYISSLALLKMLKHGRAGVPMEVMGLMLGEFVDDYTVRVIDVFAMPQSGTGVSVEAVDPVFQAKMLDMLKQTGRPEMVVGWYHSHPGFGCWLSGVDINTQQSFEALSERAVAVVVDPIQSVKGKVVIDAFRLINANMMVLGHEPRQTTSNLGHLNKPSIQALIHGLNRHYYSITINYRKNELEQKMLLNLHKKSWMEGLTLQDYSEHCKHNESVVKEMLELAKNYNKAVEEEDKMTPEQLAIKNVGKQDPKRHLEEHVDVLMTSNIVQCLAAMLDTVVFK
dFosB act – activators of delta FosB homodimer, primary screen, biochemical, fluorescence polarization, TAMRA-CDK5 oligo, single point; Protein FosB (Mus musculus), P13346; activation, % at 25 µM; actives 0.99% (n = 340,000); purified delta FosB; percent of positive-control signal above neutral wells;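 active = mean activation above about 17%, with every replicate also reaching it, limit read from the data, passing the limit was not always enough; inconclusive = only one of the two conditions met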
TPT1 inh – Candida albicans TPT1 enzyme inhibitors, primary screen, biochemical, fluorescence polarization | recombinant caTPT1, FP RNA substrate dephosphorylation | AID 1962, 2009 | actives 0.81% (n = 300,000) | tRNA 2'-phosphotransferase TPT1 (Candida albicans SC5314) | inhibition, % at 5 µM;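 active = inhibition above the mean of all tested compounds plus 3 SD, set per screening campaign, cut at about 24% in these data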;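 also: plate controls were DMSO alone for no effect and ferristatin control at 100 nM for full effect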
ZTA counter – counter-screen for EBNA-1 inhibitors: inhibitors of Epstein-Barr virus ZTA | inhibition, % at 11 µM | ZTA-DNA binding, fluorescence polarization | AID 2234 | actives 0.15% (n = 320,000); in the data active = inhibition above about 33%
Target sequence (P03206 whole entry, looked up): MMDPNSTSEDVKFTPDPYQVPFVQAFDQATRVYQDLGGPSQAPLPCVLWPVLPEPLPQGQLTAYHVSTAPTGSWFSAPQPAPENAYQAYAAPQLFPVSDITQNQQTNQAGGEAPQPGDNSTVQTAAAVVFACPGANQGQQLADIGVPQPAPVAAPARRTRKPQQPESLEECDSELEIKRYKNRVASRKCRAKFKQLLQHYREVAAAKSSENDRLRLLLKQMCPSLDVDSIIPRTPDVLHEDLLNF
EBNA-1 inhibitor – EBNA-1 DNA-binding inhibitors, primary screen, biochemical, fluorescence polarization; inhibition, % at 14.8 µM; actives 0.34% (n = 300,000); AID 1950, 2009; in the data active = inhibition above about 28%
Active calls of the source: *; ? = inconclusive; nt = no result given.

SMILES | NR3A LBD binder | Rpn11 inh | dFosB act | TPT1 inh | ZTA counter | EBNA-1 inhibitor
Nc1ccc2c(c1)C(=O)c1ccc(N)cc1-2 | 1 | 1 | 1 | nt | nt | nt
Cc1cc(C)c(OCC(=O)OCC(=O)NCC2CCCCC2)c(C)c1 | 1 | 10 | 3 | -3 | 16 | 5
CN1CCN(C(=S)c2ccc(Cl)cc2)CC1 | 10* | 1 | -10 | 1 | 0 | -18
Cc1ccc(S(=O)(=O)N2CCN(CC(=O)N/N=C/c3ccc(C)o3)CC2)cc1 | 32* | 5 | -7 | -1 | 1 | -7
CC(C)(c1ccccc1)c1ccc(OCC(O)CNC2CCN(Cc3ccccc3)CC2)cc1 (stereo not given) | 1 | 14 | ? | -4 | -6 | 7
Cc1ccc(NC(=O)CN(C)C(=O)C(Sc2ccccc2)c2ccccc2)cc1 (stereo not given) | -6 | 5 | -7 | nt | 9 | nt
Cc1ccc(S(=O)(=O)NCCC(=O)N2CCCCCCC2)cc1C | -1 | 0 | -7 | -2 | 9 | -4
CC(C)CN(C(=O)COC(=O)CN1C(=O)c2ccccc2C1=O)c1c(N)n(Cc2ccccc2)c(=O)[nH]c1=O | -2 | 2 | -17 | -1 | -14 | 2
CC1(C)CC2CC(C)(CN2C(=O)COC(=O)c2cccc([N+](=O)[O-])c2)C1 (stereo not given) | 11* | 4 | -4 | nt | nt | nt
CCC(/C=C1\Oc2ccc(OC)cc2N1C)=C\c1sc2ccccc2[n+]1CCCS(=O)(=O)[O-] | -1 | nt | 26* | nt | nt | nt
O=C(NC(Cc1c[nH]c2ccccc12)C(=O)Nc1ccc(OC(F)(F)F)cc1)c1cccs1 (stereo not given) | 33* | -5 | -3 | 0 | 3 | -13
CCn1cc(C(=O)NC(C)C)c(=O)c2cc(F)c(N3CCN(C(=O)c4ccco4)CC3)cc21 | 12* | 2 | -13 | 0 | 8 | 11
NS(=O)(=O)c1ccc(CCNc2ncnc3sccc23)cc1 | 19* | 9 | 2 | 8 | -11 | -15
Cc1ccccc1NS(=O)(=O)c1cc(C(=O)Nc2cccc([N+](=O)[O-])c2)ccc1C | 24* | 4 | 5 | 0 | -1 | -10
O=C1CC(N(CCc2ccccc2)C(=S)Nc2ccccc2)C(=O)N1c1ccc(F)cc1 (stereo not given) | 27* | 1 | -15 | 1 | -13 | 1
Cn1c(SCC(=O)Nc2cccc(F)c2)nnc1-c1cc2ccccc2o1 | 11* | -2 | 13 | -5 | -3 | -3
CC1(C)CC(=O)C=C(Nc2ccc(F)cc2)C1 | -14 | 8 | -1 | 5 | -9 | 7
COc1cc(NC(=O)c2cc3ccccc3cc2OC)ccc1NC(=O)c1cccs1 | 21* | 2 | -4 | 2 | -2 | 4
O=C(N/N=C/c1ccc([N+](=O)[O-])o1)C1CC1 | -5 | -7 | -9 | -5 | 11 | -5
CCCCCCCCCS(=O)(=O)N/N=C/c1cccc([N+](=O)[O-])c1 | 18* | 0 | -20 | 2 | 7 | -2
O=C(Nc1ccc(Cl)cc1C(F)(F)F)C(Sc1nnc(-c2cccs2)o1)c1ccccc1 (stereo not given) | 22* | 2 | 5 | -1 | -10 | -4
CCCc1nnc(NC(=O)C2CCN(C(=O)c3ccco3)CC2)s1 | -2 | -1 | -6 | -2 | -26 | -7
O=C(Nc1ccc(Cl)c([N+](=O)[O-])c1)c1ccc(NCCCN2CCOCC2)c([N+](=O)[O-])c1 | -1 | 54* | ? | 16 | -7 | 7
COC(=O)c1ccc(CSc2nc3ccccc3c(=O)n2CC(C)C)o1 | 20* | 9 | -8 | -3 | -8 | 2
CCOc1cc(/C=C/c2ccc3cccc([N+](=O)[O-])c3n2)ccc1O | 25* | -4 | -1 | 1 | -5 | 0
SMILES | NR3A LBD binder | Rpn11 inh | dFosB act | TPT1 inh | ZTA counter | EBNA-1 inhibitor
S=C(NNC(=S)Nc1ccccc1)Nc1ccccc1 | 35* | 2 | -7 | -2 | -11 | 9
CCN(CC1CCCN(CCc2cccc(OC)c2)C1)C(=O)c1ccoc1C (stereo not given) | 4 | -6 | -14 | nt | nt | nt
COc1ccccc1C=NN=C(NN=Cc1ccccc1OC)NN=Cc1ccccc1OC | -2 | 8 | 44* | nt | nt | nt
CC(=O)NC1C(=O)N(CCN2CCOCC2)c2ccc(Br)cc21 (stereo not given) | 18* | -29 | -7 | -3 | -2 | 5
O=C(Nc1ccccc1)Nc1cccc(NC(=O)Nc2ccccc2)c1F | 24* | -3 | ? | -3 | -8 | 0
COc1cc(/C=N/Nc2cccc3cccnc23)cc(OC)c1O | -10 | 27 | 6 | 0 | -4 | -2
COc1ccc(/C=C/C(=O)OCc2csc(-c3ccccc3)n2)cc1OC | 18* | -5 | -7 | 4 | -4 | 3
Nc1nnnn1/N=C/c1ccc(Br)cc1 | 0 | -4 | 8 | nt | nt | nt
COc1ccc(NC(=O)CSc2nnc(-c3cccc(O)c3)o2)cc1 | 14* | 0 | 5 | -2 | -4 | 10
CCOc1ccc(N(CC(=O)Nc2cccnc2)S(=O)(=O)c2ccc(C)cc2)cc1 | 16* | 0 | -6 | 3 | 5 | 7
N#C/C(=C/c1ccc(C(=O)O)cc1)C(=O)NCc1ccccc1 | 0 | 4 | 7 | 0 | 10 | 2
COC(=O)[C@H](CCSC)NC(=O)Cn1cnc2c(OCc3ccccc3)ncnc21 | 1 | -4 | 2 | nt | nt | nt
CCCCOc1ccc(/C=N/Nc2cc(N3CCOCC3)nc(C)n2)cc1 | -8 | -1 | -7 | 1 | 10 | -9
COc1cccc(-c2c(C(=O)N/N=C(\C)COc3ccccc3)nnn2-c2nonc2N)c1 | -1 | -1 | -3 | 2 | -18 | -15
O=C1S/C(=C\c2ccc(Cl)cc2)C(=O)N1CCn1cnnn1 | -2 | -1 | 4 | 0 | -4 | 6
CC(C)(O)[C@H](O)Cc1cc2ccc(=O)oc2cc1O[C@@H]1O[C@H](CO)[C@@H](O)[C@H](O)[C@H]1O | 2 | 2 | -16 | nt | nt | nt
O=C(CCc1ccccc1)NC(NC(=S)Nc1ccc(Cl)cc1)C(Cl)(Cl)Cl (stereo not given) | 27* | 0 | 2 | -8 | -13 | -4
NS(=O)(=O)c1cccc(NC(=O)COc2ncnc3c2cnn3-c2ccccc2)c1 | -2 | 6 | -10 | -3 | -1 | 6
COc1ccc(Oc2ccc(/C=C/C(=O)c3ccc(O)cc3)cc2[N+](=O)[O-])cc1 | 20* | -3 | 3 | 3 | 4 | 2
O=C(Cn1c(=O)oc2ccccc21)Nc1nc(-c2ccc(Br)cc2)cs1 | 15* | 2 | 1 | 1 | 7 | 10
